PubChem BioAssay

Key:
[1] = molecular target: Tumor necrosis factor receptor superfamily member 10B (Homo sapiens) (UniProt O14763); assay: viability loss of caspase-8 NB7 cells with TRAIL – with/without TRAIL, luminescence panel, confirmation (AID 651596); conditions: NB7 neuroblastoma + caspase-8, TRAIL sensitization, NB7 Caspase-8, with TRAIL, mean of runs, at 10 µM, stronger effect = higher value
[2] = as above; conditions: NB7 neuroblastoma + caspase-8, without TRAIL, NB7 Caspase-8, without TRAIL, mean of runs, at 10 µM

Tumor necrosis factor receptor superfamily member 10B (Homo sapiens), sequence (O14763 whole entry, looked up): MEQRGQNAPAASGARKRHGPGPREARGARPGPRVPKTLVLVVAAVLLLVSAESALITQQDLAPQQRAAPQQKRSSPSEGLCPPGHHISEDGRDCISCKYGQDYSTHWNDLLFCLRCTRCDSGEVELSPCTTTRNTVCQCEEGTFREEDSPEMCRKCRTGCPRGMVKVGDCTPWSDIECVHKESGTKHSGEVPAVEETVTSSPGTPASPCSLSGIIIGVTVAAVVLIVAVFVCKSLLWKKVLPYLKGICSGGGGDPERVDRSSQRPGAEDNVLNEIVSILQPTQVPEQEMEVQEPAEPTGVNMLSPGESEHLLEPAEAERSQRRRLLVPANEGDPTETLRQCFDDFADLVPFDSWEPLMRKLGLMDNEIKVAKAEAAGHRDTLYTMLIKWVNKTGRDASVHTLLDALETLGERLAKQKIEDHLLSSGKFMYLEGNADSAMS

Structure (SMILES)	activity [1] [%]	activity [2] [%]
CCS(=O)(=O)c1ncc(Cl)c(C(=O)Nc2ccc(S(=O)(=O)N3CCC(C)CC3)cc2)n1	95.2	98.8
CCCCN(C)C(=O)c1ccc(Nc2nc(C(N)Cc3ccc(C(F)(F)F)cc3)cs2)nc1 (stereo not given)	56.9	90.2
c1ccc(-n2nnc3c(N4CCOCC4)ncnc32)cc1	74.7	74.7
OCC1OC(n2cnc3c(=S)nc[nH]c32)CC1O (stereo not given)	31.4	35.7
Cc1nc2cc(NC(=O)Nc3ccccc3Cl)ccc2n1C	78.5	78.2
CCCCCCCN(C(=O)CCl)c1cccc(C)c1	99	99
O=C(N/N=C/c1cn(-c2ccccc2)nc1-c1cc2ccccc2o1)c1cccnc1	61.2	50.2
COc1cccc(N=c2oc3ccc(OC)cc3cc2-c2nc3ccccc3[nH]2)c1	12.8	18.1
COc1cc(SC#N)ccc1N=Cc1c(C)[nH]n(-c2ccc(C)c(C)c2)c1=O	93	97.7
O=C1c2ccccc2S(=O)(=O)c2cc(N3CCOCC3)ccc21	73.2	73.9
CC(C)(CNC(=O)c1ccc([N+](=O)[O-])c(Cl)c1)CNC(=O)c1ccc([N+](=O)[O-])c(Cl)c1	54.5	60.3
O=C(Nc1ccc2nc(-c3ccco3)[nH]c2c1)c1cccs1	72.4	80.6
COc1cccc(NC(=O)Nc2nc(-c3ccc(OC)c(OC)c3)cs2)c1	98.5	99.2
COc1ccccc1-c1cc2nc(-c3ccccc3)cc(N3CCN(C(=O)c4ccoc4)CC3)n2n1	78.4	62.7
O=C(NCc1cccnc1)/C(=C\c1ccc(-c2ccc(Cl)c(Cl)c2)o1)S(=O)(=O)c1ccccc1	98.1	99.2
